# Data as given in PubChem BioAssay AID1645853 (Buhrlage Lab, Dana-Farber Cancer Institute and Novartis …, 2021).
# The whole screen tested about 47,000 compounds, of which about 2,000 (4.3%) were called active. No stated cut-off is given here; in the data, active means inhibition above about 30%; inactive means the rest. The entries come from a sample that favours actives as a whole.
# Biological target: Ubiquitin carboxyl-terminal hydrolase 8 (Homo sapiens) (UniProt P40818)
# Assay: blocks human USP8 ubiquitin-rhodamine cleavage (AID 1645853)
# Conditions: purified USP8, Ub-rhodamine cleavage fluorescence, 30 min; at 20 µM; hits give high values
# Sequence of Ubiquitin carboxyl-terminal hydrolase 8 (Homo sapiens) (P40818 whole entry, looked up): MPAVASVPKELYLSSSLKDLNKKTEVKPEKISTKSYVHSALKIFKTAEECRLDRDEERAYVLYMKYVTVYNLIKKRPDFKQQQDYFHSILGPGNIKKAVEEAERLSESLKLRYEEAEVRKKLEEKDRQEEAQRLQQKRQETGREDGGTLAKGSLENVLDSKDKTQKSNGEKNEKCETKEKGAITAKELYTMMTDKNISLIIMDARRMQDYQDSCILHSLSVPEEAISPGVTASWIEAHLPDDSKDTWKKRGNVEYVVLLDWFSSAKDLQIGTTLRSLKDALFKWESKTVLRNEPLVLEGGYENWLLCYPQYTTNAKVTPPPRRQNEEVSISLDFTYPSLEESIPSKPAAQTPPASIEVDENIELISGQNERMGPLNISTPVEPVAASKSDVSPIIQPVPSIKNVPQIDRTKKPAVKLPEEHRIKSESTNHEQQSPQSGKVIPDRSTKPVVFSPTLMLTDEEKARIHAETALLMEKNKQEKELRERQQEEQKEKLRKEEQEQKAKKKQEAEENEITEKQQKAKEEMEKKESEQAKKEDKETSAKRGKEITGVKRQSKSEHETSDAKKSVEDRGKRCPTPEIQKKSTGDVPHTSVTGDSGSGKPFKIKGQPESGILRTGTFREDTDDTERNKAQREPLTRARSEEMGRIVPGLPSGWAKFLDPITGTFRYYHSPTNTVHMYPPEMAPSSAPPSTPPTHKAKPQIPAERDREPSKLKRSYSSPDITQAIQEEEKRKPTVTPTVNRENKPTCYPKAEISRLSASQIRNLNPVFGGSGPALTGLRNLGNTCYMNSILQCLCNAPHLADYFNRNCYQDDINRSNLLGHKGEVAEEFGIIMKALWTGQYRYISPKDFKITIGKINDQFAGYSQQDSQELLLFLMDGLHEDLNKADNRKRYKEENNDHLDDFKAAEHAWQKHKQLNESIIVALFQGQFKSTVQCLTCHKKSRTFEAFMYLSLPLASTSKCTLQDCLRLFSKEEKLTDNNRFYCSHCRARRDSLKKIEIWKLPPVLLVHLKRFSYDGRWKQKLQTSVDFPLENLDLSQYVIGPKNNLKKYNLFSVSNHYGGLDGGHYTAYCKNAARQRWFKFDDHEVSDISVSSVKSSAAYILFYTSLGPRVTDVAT
row,Compound,inhibition
1,CCC(C)[C@H](NC(=O)[C@@H]1Cc2c([nH]c3ccccc23)C2c3ccccc3C(=O)N21)C(=O)NCCc1ccccc1 (stereo not given in full),-10.4% (inactive)
2,CCc1ccc(S(=O)(=O)N2CCN=C2N2CCCCC2)cc1,-0.222% (inactive)
3,Cc1ccc(-c2ncc(C(=O)Nc3ccccc3C)c(-c3ccncc3)n2)cc1,41% (active)
4,O=C(C1CCCCC1)N1CCN(c2ncnc3c2nnn3Cc2ccccc2)CC1,6.37% (inactive)
5,Cc1nn(-c2ccccc2)c2[nH]c(=O)c(C#N)c(-c3ccco3)c12,10.2% (inactive)
6,c1ccc(CN2CCCC(c3nc(-c4cccnc4)n[nH]3)C2)cc1 (stereo not given),-0.172% (inactive)
7,CCc1ccc(C(=O)N2CCN(c3nnc4ccccn34)CC2)cc1,-1.4% (inactive)
8,Cc1ccc(Cn2nccc2NC(=O)c2cc(-c3ccccc3)on2)cc1,14.1% (inactive)
9,CCN(C(=O)CSc1nnc(-c2ccncc2)o1)c1ccccc1,14.4% (inactive)
10,O=S(=O)(Nc1cccc(O)c1)c1ccc2oc3ccc(S(=O)(=O)Nc4cccc(O)c4)cc3c2c1,9.24% (inactive)
11,Cc1ccc(S(=O)(=O)N(CC(=O)NC(C)c2ccccc2)Cc2ccccc2F)cc1 (stereo not given),5.32% (inactive)
12,Cn1c2c(c(=O)n(C)c1=O)C(c1cccc(Cl)c1Cl)CC(=O)N2 (stereo not given),-0.255% (inactive)
13,O=C(NCCc1cccnc1)c1ccn(-c2ccc3ccccn23)n1,-25.8% (inactive)
14,CCOC(=O)c1cc2c(ccn2C)n1CC(=O)Nc1ccc2c(c1)OCCO2,32.8% (active)
15,Cc1ccc(N2C(=O)CN(S(=O)(=O)c3ccccc3)CC2(C)C(=O)NCCC(C)C)cc1C (stereo not given),6.01% (inactive)
16,N#Cc1cccc(CSc2ncnc(N)n2)c1,18.1% (inactive)
17,O=S(=O)(Nc1ccc(N2CCOCC2)cc1)c1cccc2cccnc12,-35.6% (inactive)
18,CCOc1ccccc1NC(=O)Cc1cccs1,31.3% (active)
19,O=C(CSc1n[nH]c(-c2cccnc2)n1)Nc1ccc(Cl)cc1,-5.47% (inactive)
20,O=C(Cc1ccc(Cl)cc1)NCC(=O)Nc1nc2ccccc2[nH]1,-1.55% (inactive)
21,CCc1ccccc1NS(=O)(=O)c1c(C)[nH]c(C)c1C(=O)N1CCCC1,2.16% (inactive)
22,CC(C)c1ccc(OCC(=O)NCc2nnnn2-c2ccc(Cl)cc2)cc1,4.83% (inactive)
23,COc1ccc(-c2nc(C3CC(=O)N(c4ccccc4)C3)no2)cc1 (stereo not given),12.9% (inactive)

row,Compound,inhibition
1,CCOC(=O)C1=C(CN2CCN(c3ccccc3OC)CC2)NC(=O)NC1c1cccc(OC)c1OC (stereo not given),-6.79% (inactive)
2,CCCCN(C)c1ccc2nnc(CCc3nc(-c4cc(OC)cc(OC)c4)no3)n2n1,84.8% (active)
3,Cn1cccc1/C(C#N)=C\c1ccc2c(c1)OCO2,76.2% (active)
4,CCn1c(-c2ccccc2)c(C(=O)COC(=O)C(NC(=O)c2ccccc2)C(C)C)c2ccccc21 (stereo not given),13.1% (inactive)
5,Cc1nn(C)c(C)c1CNC(=O)c1cc2cn(C3CCCC3)cc2s1,-141% (inactive)
6,CN1CCN(c2ncc(NC(=O)c3ccc(C(F)(F)F)cc3)cn2)CC1,-15.2% (inactive)
7,O=C(NCC(=O)N1CCC2(CC1)NCCc1[nH]cnc12)c1ccc(Br)cc1,18.8% (inactive)
8,COCCn1c(=O)[nH]c2cc(C(=O)NCCNc3ccc([N+](=O)[O-])cc3C#N)ccc2c1=O,55.6% (active)
9,Cc1ccc(CC(=O)N2CCN(C(=O)c3cc(-c4ccccn4)n[nH]3)CC2)cc1,-164% (inactive)
10,Cc1nc(C2CCN(C(=O)Cc3ccc(F)cc3)CC2)ncc1C(N)=O,0.65% (inactive)
11,Cc1cccc(NC(=O)c2csc(-c3cn(C)c4ncccc34)n2)c1,6.69% (inactive)
12,COc1cccc(CNC(=O)c2cc3c(=O)n(C)ccc3n2C)c1,-1.58% (inactive)
13,O=S1(=O)c2ccccc2O[C@H]2CCN(c3ncccn3)CC[C@@H]2N1Cc1cccnc1,-15.4% (inactive)
14,CCOC(=O)c1cc2c(ccn2C)n1CC(=O)N1CCC(C)CC1,-57.3% (inactive)
15,COc1ccc(CC(=O)Nc2ccc3c(c2)CN(C(=O)c2ccco2)CC3)cc1,33.2% (active)
16,C[C@H](NC(=O)Cc1ccc(Cl)cc1)C(=O)N1CCC2(CC1)NCCc1[nH]cnc12,21.2% (inactive)
17,COc1ccc2ncc(S(=O)(=O)c3ccccc3)c(Nc3ccc(F)cc3)c2c1,17.2% (inactive)
18,COCCN1CC[C@@H]2Oc3ccccc3S(=O)(=O)N(Cc3cccnc3)[C@H]2CC1,-50.1% (inactive)
19,Cc1ccc(-n2c3c(c(=O)[nH]c2=O)CN(Cc2ccco2)CN3)cc1,-10.7% (inactive)
20,CN1CCN(c2ncc(NC(=O)c3ccccn3)cn2)CC1,-1.52% (inactive)
21,CCN1C(=O)CCC12CCCN(S(=O)(=O)c1cccc(C)c1)CC2 (stereo not given),-101% (inactive)
22,O=C(CCOc1ccccc1F)Nc1ccc2c(c1)OCO2,7.17% (inactive)
23,CCc1ccc(NC(=O)CSc2nc(-c3ccccc3F)nc3cc(=O)[nH]n23)cc1,-16% (inactive)

row,Compound,inhibition
1,CC(C)(C)c1ccc(Cn2nnc3c(=O)[nH]c(C4CCN(S(=O)(=O)c5ccc6c(c5)OCCO6)CC4)nc32)cc1,7.01% (inactive)
2,Cc1nc(-n2[nH]c(C)c(CC(=O)N3CCOCC3)c2=O)sc1C,8.41% (inactive)
3,CNc1nc(C2CCCN(C(C)=O)C2)nc2c1CCN(C(=O)c1oc3ccccc3c1C)C2 (stereo not given),-2.25% (inactive)
4,O=C(/C=C/c1ccc(Cl)cc1)Nc1ccc2c(c1)OCCO2,-8.51% (inactive)
5,O=S(=O)(Nc1ccc2[nH]ncc2c1)c1ccccc1Cl,47% (active)
6,COc1ccc(NC(=O)Cc2noc(-c3cccc(OC)c3)n2)cc1,50.5% (active)
7,O=c1[nH]c(-c2ccccn2)nc2c1CCN(Cc1cnn(-c3ccc(F)cc3)c1)C2,-247% (inactive)
8,Cc1c(-c2nn3c(-c4ccco4)nnc3s2)cccc1[N+](=O)[O-],89.2% (active)
9,O=C(NCc1ccncc1)c1nnn(-c2ccc(F)cc2)c1-c1ccncc1,5.41% (inactive)
10,CC(C)OC(=O)c1cc2c(ccn2-c2ccc(F)cc2)n1Cc1ccccn1,64% (active)
11,O=C1NCCCCC1NS(=O)(=O)c1ccc2c(c1)OCCCO2 (stereo not given),-2.35% (inactive)
12,CC1CCN(S(=O)(=O)CC(F)(F)F)Cc2nc3ccccc3n21 (stereo not given),-0.0013% (inactive)
13,O=S1(=O)c2ccccc2C(Oc2ccccc2)CN1CCO (stereo not given),-13.4% (inactive)
14,COc1cccc(CCNC(=O)Cc2cc(-c3ccc(C)cc3)on2)c1,-12.1% (inactive)
15,COc1cccc(C2c3[nH]c4ccccc4c3C[C@@H]3C(=O)N(Cc4ccc5c(c4)OCO5)CC(=O)N23)c1 (stereo not given in full),13.4% (inactive)
16,CCN(CC)c1nc2ccccc2nc1C(=O)Nc1ccc(N2CCOCC2)cc1,-1.27% (inactive)
17,COCCN1C(=O)Cc2c(C)nc(C3(C)CCCN(c4cc(C)ncn4)C3)nc21 (stereo not given),6.73% (inactive)
18,COc1cccc(S(=O)(=O)N2CCC(c3nccc(C)n3)C2)c1 (stereo not given),0.292% (inactive)
19,O=C(c1ccccc1)c1ccc(NC2CCCc3ccccc32)c([N+](=O)[O-])c1 (stereo not given),-7.98% (inactive)
20,CCN1C(=O)c2ccccc2Sc2ccc(C(=O)NCc3ccc(OC)cc3OC)cc21,4.79% (inactive)
21,COC(=O)c1cc2sc(Cl)cc2n1Cc1cc(=O)n2ccccc2n1,-9.48% (inactive)
22,N#Cc1ccc(NC(=O)Nc2cccn(Cc3ccccc3F)c2=O)cc1,96.4% (active)
23,O=C(CN1CCN(Cc2nc3ccccc3s2)CC1)N1CCc2ccccc21,-4.14% (inactive)

row,Compound,inhibition
1,CC(C)Cc1nc2sc3c(NCc4ccco4)ncnc3c2c2c1CCC2,16.6% (inactive)
2,O=C(COC(=O)CCc1nc2ccccc2c(=O)[nH]1)Nc1ccc(N2CCOCC2)cc1,2.83% (inactive)
3,O=c1c(S(=O)(=O)c2cc(F)cc(F)c2)c[nH]c2ccc(F)cc12,4.59% (inactive)
4,Clc1cc2nc(N3CCN(c4ccccn4)CC3)c3nncn3c2cc1Cl,75.6% (active)
5,Cc1cc(=O)n(CC(=O)Nc2ccc3c(c2)OCO3)c2c1c(-c1ccccc1)nn2-c1ccccc1,67.9% (active)
6,CC1=C(C(=O)Nc2ccccc2)C(c2ccc(OCc3c(Cl)cccc3Cl)cc2)n2ncnc2N1 (stereo not given),-1.68% (inactive)
7,CN(C)[C@@H]1CN(S(=O)(=O)N2CCOCC2)C[C@H]1O,11.8% (inactive)
8,CCC(=O)c1ccc(OCC(=O)Nc2ccc3nc(C)sc3c2)cc1,-13% (inactive)
9,Cc1nnc2ccc(-c3ccc(NC(=O)c4ccc(Br)o4)cc3)nn12,65.6% (active)
10,Cc1c(C)n(-c2cccnc2)c2ncn3nc(-c4ccccn4)nc3c12,-3.69% (inactive)
11,COc1ccc2c(c1)c(N1CCCC1=O)c(C(=O)NCc1ccccn1)n2C,-0.85% (inactive)
12,CC1(C(=O)NC2CCCC2)Cn2c(cc3ccccc32)C(=O)N1c1ccc(F)cc1 (stereo not given),50.7% (active)
13,Cc1cc(Cl)ccc1OCCCC(=O)NCc1ccccn1,-25% (inactive)
14,Cc1nc(CC(=O)Nc2ccc(F)c(F)c2)sc1C(=O)NC1CC1,10.3% (inactive)
15,N#Cc1cccc(S(=O)(=O)c2c[nH]c3ccc(Cl)cc3c2=O)c1,46.9% (active)
16,Cc1ccc2occ(CC(=O)Nc3sc4c(c3C(=O)NCc3cccnc3)CCCC4)c2c1,20.7% (inactive)
17,O=C(NCCC(=O)N1CCC2(CC1)NCCc1[nH]cnc12)c1ccc(-c2ccccc2)cc1,34.7% (active)
18,COc1nc2c(c(-c3ccc[nH]3)c1C#N)Cc1ccccc1-2,-97.1% (inactive)
19,O=C(CN1CCC(c2nc(-c3ccccc3)no2)CC1)Nc1ccccc1,3.46% (inactive)
20,Cc1ccc(NC(=O)CCn2cnc3c2c(=O)n(C)c(=O)n3C)cc1,-3.63% (inactive)
21,COc1cccc(C2C(C(=O)Nc3ccccc3C)=C(C)Nc3ncnn32)c1OCc1ccccc1 (stereo not given),-22.6% (inactive)
